Results: PubChem BioAssay AID602475 (National Center for Advancing Translational Sciences (NCATS), 2012)
Results filed as inconclusive are left out. A call without a number means that no potency is given here. Activity calls are given as the source filed them. Calls follow the shape of the dose curve; as a rule, active = well fitted inhibition curve with a large enough effect; inconclusive = small, poorly fitted or top-dose-only effect; inactive = no such curve, though single readings can be large or run the other way.

Biological target: Luciferin 4-monooxygenase (Photinus pyralis) (UniProt P08659)
Sequence (P08659 whole entry, looked up): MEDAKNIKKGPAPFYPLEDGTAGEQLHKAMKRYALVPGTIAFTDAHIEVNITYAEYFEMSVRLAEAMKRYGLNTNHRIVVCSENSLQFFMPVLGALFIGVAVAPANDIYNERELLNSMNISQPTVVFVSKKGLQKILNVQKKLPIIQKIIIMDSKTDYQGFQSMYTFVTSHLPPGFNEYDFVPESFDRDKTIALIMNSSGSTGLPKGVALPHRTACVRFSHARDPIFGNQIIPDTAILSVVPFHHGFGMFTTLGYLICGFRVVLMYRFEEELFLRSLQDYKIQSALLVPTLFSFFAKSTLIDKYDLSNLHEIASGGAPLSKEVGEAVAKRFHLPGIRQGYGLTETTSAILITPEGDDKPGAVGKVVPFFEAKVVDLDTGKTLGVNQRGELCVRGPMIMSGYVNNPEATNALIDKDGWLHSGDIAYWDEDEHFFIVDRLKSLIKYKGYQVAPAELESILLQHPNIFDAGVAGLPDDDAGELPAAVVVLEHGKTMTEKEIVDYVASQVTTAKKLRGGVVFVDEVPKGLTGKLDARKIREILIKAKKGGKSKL
Test: FLuc inhibitory activity for the follow-up compounds in a biochemical assay with an in-house formulation of detection reagent
Outline: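 Purified P. pyralis luciferase (10 nM) in 50 mM Tris acetate, compounds titrated 12-point from ~25uM to 0.1nM. In-house detection reagent added (450uM ATP, 1mM D-luciferin, 500uM coenzyme A, 5mM DTT, 1% Triton-X100); luminescence imaged.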

Structure (SMILES): O=C(Nc1ccccc1C(=O)O)c1cc(S(=O)(=O)NCc2ccccc2)ccc1Cl
- Potency: inactive
